GC-A act – GC-A (human) enzyme activation; HEK293 GC-A cells, cGMP TR-FRET, EC30 ANP; 0% at EC30 ANP, 100% saturating ANP; activation, % at 10 µM; 370,000 compounds, 0.14% hits; in the data active = activation above about 40%
NadD block – inhibitors of Staphylococcus aureus NadD | purified NadD enzyme, colorimetric absorbance read-out | inhibition, % at 20 µM | 360,000 compounds, 0.78% hits | AID 602399; in the data active = inhibition above about 26%
Neddylation inh – blocks human cullin neddylation | inhibition, % at 25 µM | TR-FRET cullin neddylation, biochemical | AID 651699 | P61081+Q13564 | 360,000 compounds, 0.58% hits; in the data active = inhibition above about 36%
Target sequence (P61081 whole entry, looked up): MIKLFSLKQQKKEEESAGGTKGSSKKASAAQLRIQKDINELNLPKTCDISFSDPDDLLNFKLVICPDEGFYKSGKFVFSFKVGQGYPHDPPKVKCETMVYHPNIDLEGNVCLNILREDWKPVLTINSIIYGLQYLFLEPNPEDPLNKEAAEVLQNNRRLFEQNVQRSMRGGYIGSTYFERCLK
Target sequence (Q13564 whole entry, looked up): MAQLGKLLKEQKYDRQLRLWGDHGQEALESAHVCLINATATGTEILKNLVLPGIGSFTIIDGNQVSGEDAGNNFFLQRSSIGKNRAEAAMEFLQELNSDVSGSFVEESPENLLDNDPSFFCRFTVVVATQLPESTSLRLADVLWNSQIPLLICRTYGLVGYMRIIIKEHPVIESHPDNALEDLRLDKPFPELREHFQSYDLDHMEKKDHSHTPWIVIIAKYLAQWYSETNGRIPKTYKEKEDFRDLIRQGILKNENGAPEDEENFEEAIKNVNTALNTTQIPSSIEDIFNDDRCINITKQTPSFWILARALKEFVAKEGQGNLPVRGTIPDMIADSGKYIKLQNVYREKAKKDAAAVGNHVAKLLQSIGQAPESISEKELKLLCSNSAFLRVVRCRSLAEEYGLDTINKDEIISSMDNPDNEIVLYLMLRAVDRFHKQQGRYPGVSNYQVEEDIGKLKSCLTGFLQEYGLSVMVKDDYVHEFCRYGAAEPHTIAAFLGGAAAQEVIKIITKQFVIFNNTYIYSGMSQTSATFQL
GC-B act – GC-B (human) receptor activation; HEK293-GC-B cells, CNP EC30, cGMP TR-FRET; 0% at EC30 CNP, 100% saturating CNP; activation, % at 10 µM; 370,000 compounds, 0.11% hits;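 active = activation at 10 µM reaching about 35% in either raw or pattern-adjusted values, limit read from the data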
Neddyl conf – confirmation of human cullin neddylation inhibitors. calls only at 25 µM. 1,800 compounds, 13% hits. AID 652217. TR-FRET cullin neddylation biochemical assay. shares compounds with Neddylation inh; in the data active = inhibition above about 40%;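 note: neddylation substrate is the cullin 1 ring ligase complex with SKP2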
* hit, by the source's call; i = inactive; . = no result shown; + = active, no number; ! = not active in a repeat. An excerpt weighted towards active compounds, which were near 1.5% of everything screened.

SMILES	GC-A act	NadD block	Neddylation inh	GC-B act	Neddyl conf
CN(C)c1ccc(/C=N/NC(=O)CCc2nc3ccccc3[nH]2)cc1	-5	-9	41*	-4	+
Nc1ccc(C(=O)N/N=C/c2cn(Cc3cccc(F)c3)c3ccccc23)cc1	3	9	43*	2	i
Cc1c(C(C)NC(=O)c2cc(COc3cccc4cnccc34)on2)cnn1C (configuration not stated)	-3	-4	56*	-3	+
Cc1ccc(-c2c(C#N)c(N)nc3c2CCCC3)o1	3	-3	45*	-7	i
COc1cccc(/C=C2\CC3(OC(=O)C4CCCC4)CCCN2C3)c1 (configuration not stated)	-1	.	.	-3	.
O=C(N/N=C/c1cccnc1)c1ccc(CN2c3cccc4cccc(c34)S2(=O)=O)cc1	-10	6	46*	-5	+
COCCN1C=C(C(=O)OC)C(c2ccc3c(c2)OCO3)C(C(=O)OC)=C1	-4	6	50*	-5	+
Nc1nnc(N)c2ccccc12	5	-4	40*	-1	i
Cc1ccc(CNC(=O)CN2c3cccc4cccc(c34)S2(=O)=O)cc1	-1	-2	34	-3	.
Cc1[nH]c2ccc(C(=O)OC(C)C(=O)N(C)C3CCCCC3)cc2c1C (configuration not stated)	-4	-2	34	-5	.
Cn1c(=NC(=O)CS(=O)(=O)c2ccccc2)sc2cc(F)ccc21	0	1	6	-1	.
Cc1ccc2nc(-c3ccc(NC(=O)COCC(=O)O)cc3)sc2c1	8	-8	45*	3	+
CS(=O)(=O)c1ccc(Cl)c(NC(=O)COC(=O)CCCN2C(=O)c3cccc4cccc(c34)C2=O)c1	4	-8	50*	7	i
O=C(NCc1ccccc1)N(Cc1cc2cc3c(cc2[nH]c1=O)OCCO3)CC1CCCO1 (configuration not stated)	1	13	37*	1	i
COC(=O)[C@]12C[C@H](CC(=O)NCCCCc3ccccc3)C(=O)N(Cc3ccccc3)C1=C[C@H](COCc1ccccc1)O[C@@H]2C	-5	.	.	0	.
NC(N)=NC(=O)c1nc(Cl)c(N)nc1N	16	0	40*!	-4	i
Cc1noc(C)c1C(=O)N1CCC(n2nnc3ncccc32)CC1	2	.	.	3	.
O=C(c1ccc2nc(-c3ccccc3)c(-c3ccccc3)nc2c1)N1CCCCC1	-6	-4	24	0	.
Cc1cc(Nc2nc3c(c(=O)n(C)c(=O)n3C)n2C)n(-c2ccc(Cl)cc2)n1	-4	-2	40*	-3	i
COc1ccccc1Nc1ccc(C(=O)NCc2cccs2)cn1	-1	0	21	1	.
O=C(NC1CCCCC1)N(CCN1CCOCC1)Cc1cc2cc3c(cc2[nH]c1=O)OCCO3	0	0	47*	-4	+
CCOC(=O)Cc1csc(NC(=O)/C=C/c2ccc(Cl)cc2)n1	4	-1	38*	2	i
CC(=O)Nc1cc(-c2ccc(C(=O)N3CCOCC3)cc2)cn2c(-c3ccc(S(C)(=O)=O)cc3)cnc12	1	9	45*	-1	i
CCn1c2ccccc2c2cc(C=NNC(=O)c3cc(-c4ccc(OC)cc4)n[nH]3)ccc21	-3	.	.	-6	.
CC(C)(C)NC(=O)CN(C(=O)c1snc(C(=O)NC2CCCCC2)c1N)c1ccccc1F	2	-4	39*	-4	i
SMILES	GC-A act	NadD block	Neddylation inh	GC-B act	Neddyl conf
COC(=O)C1C(O)=C(C=NCc2ccccc2)C(=O)CC1(C)C (configuration not stated)	-2	5	-3	-4	.
COc1ccccc1CCn1cnc2c3cc(C)ccc3n(C)c2c1=O	-7	7	43*	-9	.
CN(C)c1ccc(/C=N/NC(=O)c2cccc(N3CCCC3=O)c2)cc1	-10	4	42*	-7	i
COC(=O)[C@]12C[C@H](CC(=O)N3CCC(c4ccccc4)CC3)C(=O)N(CCC3=CCCCC3)C1=C[C@H](C1CCCC1)O[C@@H]2C	1	.	.	1	.
COc1ccc2ccccc2c1C=Nn1c(-c2n[nH]c3c2CCC3)n[nH]c1=S	-3	.	.	-7	.
Cc1cccc(NC(=S)NC(=O)/C=C/c2ccco2)c1	-10	3	-4	-1	.
COc1ccccc1OCC(=O)Nc1ccc(N2CCCCC2)cc1	-1	-3	5	2	.
CC(/C=C/c1ccc(N(C)C)cc1)=N\N=C1\NC(=O)CC(C(=O)Nc2ccccc2)S1 (configuration not stated)	-4	49*	30	-8	.
NC(=O)c1nsc(C(=O)N(c2ccccc2)C(C(=O)NCC2CCCO2)c2cccs2)c1N (configuration not stated)	.	4	44*	.	i
C[C@H](NC(=O)C[C@@H]1C[C@@H]2c3cc(NC(=O)C4CCC4)ccc3O[C@@H]2[C@@H](CO)O1)c1ccccc1	2	.	.	-2	.
COc1cc2c(cc1NC(=O)c1cc(-c3cccnc3)nc3ccc(C)cc13)oc1ccccc12	-2	22	23	0	.
O=C(NC1CCCCC1)C(c1ccc(C(F)(F)F)cc1)n1c(=O)c(-c2ccccc2)nc2ccccc21 (configuration not stated)	0	.	41*	-1	i
COC(=O)[C@]12C[C@H](CC(=O)NCc3cccc4ccccc34)C(=O)N(CCc3ccc(OC)c(OC)c3)C1=C[C@H](C(C)(C)C)O[C@@H]2C	-1	.	.	4	.
O=C(Nc1ccccc1)OCCN1C(=O)CCC12CCC(c1ccc(Cl)cc1)CC2 (configuration not stated)	-21	.	.	-22	.
Nc1nc2ccccc2nc1N	2	-2	43*	2	+
COc1cc(NC(=O)c2ccccc2)c(C)cc1NC(=O)CSc1nnc(-c2cnccn2)n1-c1ccc(C)cc1	4	.	.	-3	.
CCC(C)(C)C(=O)N1CCC(C(=O)NC2CCCc3ccccc32)CC1 (configuration not stated)	0	.	.	-6	.
COC(=O)C(C(C)C)N1CCc2c(C)nc3c(C#N)cnn3c21 (configuration not stated)	-1	-5	47*	0	+
COc1ccc(-c2cc3nc(NCCN4CCCC4)n(C)c(=O)c3s2)cc1OC	-2	-3	50*	-4	+
COCCn1c(C)cc(/C=C(\C#N)C(=O)OCC(=O)Nc2ccc(S(N)(=O)=O)cc2)c1C	-1	11	40*	-5	+
Oc1ccc2c(c1)oc1cc(O)ccc12	7	-5	41*	-1	i
CC(C)Cn1nc(NC(=O)c2ccco2)c2cc3ccccc3nc21	-1	-3	46*	-1	.
CCC(=O)Nc1cccc(C2=NOC3(C2)C[C@@H](C(N)=O)N(C(=O)COc2ccc(Cl)cc2)C3)c1 (some centres not stated)	0	3	-4	1	.
CCCCCCC(=O)NC1CCCCN(C)C1=O (configuration not stated)	0	.	.	-4	.
COc1cccc(Cn2cc(COC(=O)NCC(C)C)nn2)c1	-2	.	.	2	.
Cc1ccccc1NC(=O)O[C@H]1CC[C@@]23CCCN2C(=O)CCC[C@H]3[C@H]1C	1	.	.	-1	.
O=C(Nc1ccc([N+](=O)[O-])cc1Cl)c1cc(Cl)ccc1O	19	7	-36	15	.
CCCOc1ccc(NC(=O)C2CC(=O)N/C(=N/N=C(\C)CCc3ccc4c(c3)OCO4)S2)cc1 (configuration not stated)	0	5	1	2	.

Screens deposited in PubChem BioAssay by Sanford-Burnham Center for Chemical Genomics.
